# In publication PMC4336329 (PLoS ONE, 2015):
# About 14,000 (4.5%) of roughly 310,000 compounds showed an effect of 50% or more. The effect is printed as a negative number. This is one part of a sample in which strong results are shown more often than they occur. Where a SMILES comes first, the peptide text is derived from it. [ ]: non-standard residue; d: D form. The star is where a group is joined. ξ: configuration not given here. Cbz = O=C(OCc1ccccc1)*; ξV = CC(C)C(N)C(=O)O
# Target: human ether-à-go-go-related gene (hERG) potassium channel (human, UniProt Q12809)
# Experiment: primary screen, population patch clamp on CHO cells stably expressing hERG; higher = less effect of the substance
# 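Also: peak tail current of the secondary pulse compared with the same well before compound.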
# human ether-à-go-go-related gene (hERG) potassium channel, sequence (Q12809 whole entry, looked up): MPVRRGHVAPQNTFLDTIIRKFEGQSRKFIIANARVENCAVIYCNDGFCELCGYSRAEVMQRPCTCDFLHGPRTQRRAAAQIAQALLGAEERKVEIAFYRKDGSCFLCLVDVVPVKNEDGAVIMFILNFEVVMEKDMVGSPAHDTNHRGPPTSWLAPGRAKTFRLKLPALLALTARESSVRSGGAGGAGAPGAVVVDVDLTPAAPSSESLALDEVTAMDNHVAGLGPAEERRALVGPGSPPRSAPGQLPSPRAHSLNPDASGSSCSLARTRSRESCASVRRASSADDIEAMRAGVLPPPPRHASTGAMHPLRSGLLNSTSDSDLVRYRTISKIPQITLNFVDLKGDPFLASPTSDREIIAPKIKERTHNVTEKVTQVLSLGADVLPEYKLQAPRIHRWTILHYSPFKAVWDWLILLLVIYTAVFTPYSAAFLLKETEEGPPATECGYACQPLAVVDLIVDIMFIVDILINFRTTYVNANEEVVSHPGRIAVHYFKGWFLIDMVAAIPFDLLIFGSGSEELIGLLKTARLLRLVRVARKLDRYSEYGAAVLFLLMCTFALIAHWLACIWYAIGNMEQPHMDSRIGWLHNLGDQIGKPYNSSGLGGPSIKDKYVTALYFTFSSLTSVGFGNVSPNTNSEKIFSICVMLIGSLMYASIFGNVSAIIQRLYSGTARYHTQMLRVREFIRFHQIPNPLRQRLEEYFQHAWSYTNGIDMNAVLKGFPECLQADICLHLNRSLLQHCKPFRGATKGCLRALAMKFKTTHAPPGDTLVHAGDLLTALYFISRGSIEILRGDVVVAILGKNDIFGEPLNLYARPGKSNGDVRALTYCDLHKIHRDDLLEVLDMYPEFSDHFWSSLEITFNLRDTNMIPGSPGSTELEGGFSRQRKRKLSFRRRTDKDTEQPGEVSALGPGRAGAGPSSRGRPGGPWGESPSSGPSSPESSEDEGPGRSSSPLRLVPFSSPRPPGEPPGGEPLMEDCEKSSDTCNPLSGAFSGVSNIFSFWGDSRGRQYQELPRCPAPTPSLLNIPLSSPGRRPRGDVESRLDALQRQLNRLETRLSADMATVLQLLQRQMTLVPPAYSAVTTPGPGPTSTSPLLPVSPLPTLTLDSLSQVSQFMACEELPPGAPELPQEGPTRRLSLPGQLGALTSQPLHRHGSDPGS
row,Compound,"hERG current change (%, negative = inhibition) at 10uM"
1,Cc1cc(C(=O)N2CCCC(N3CCN(c4ccccc4C)CC3)C2)nc(C)n1 (centres unmarked),4.27%
2,CCc1ccccc1NC(=O)C/C(C)=N/NC(=O)COc1ccccc1C,9.02%
3,COC(=O)Cn1ncn2c(cc3oc(C)cc32)c1=O,13.1%
4,Cc1ccc(C)c(N2CCN(S(=O)(=O)c3ccc4c(c3)OCCO4)CC2)c1,3.7%
5,CCCCN1C(=O)C(O)=C(C(C)=O)C1c1ccccc1 (centres unmarked),11%
6,COc1ccc(NC(C)=[N+](C)CCNS(=O)(=O)c2ccc(Cl)cc2)cc1Cl.[I-],-69.5%
7,Cn1c(=O)oc2cc(S(=O)(=O)Nc3cccc([N+](=O)[O-])c3)ccc21,4.69%
8,OCCCn1c(CCNc2nc(-c3ccc(Cl)cc3)cs2)nc2cc(C(F)(F)F)ccc21,-0.705%
9,COc1ccccc1OCc1nc(Cc2ccc(Cl)cc2)no1,-31.4%
10,CC(=O)Nc1cc(C(=O)N2CCc3ccccc3C2)ccc1Sc1ccc(F)cc1,-55.4%
11,COCCN1CN(S(=O)(=O)c2ccccc2)c2nc3ccccc3nc21,-16.7%
12,Cc1ccc2oc(=O)c3cnn(CC(=O)NCCc4ccsc4)c3c2c1,-12.2%
13,CN1CCN(C(=O)C2CCCN(S(=O)(=O)c3ccc(Br)cc3)C2)CC1 (centres unmarked),-5.87%
14,CCN1CCN(CCCN(Cc2ccco2)C(=S)Nc2ccc(C)c(Cl)c2)CC1,-64.8%
15,Cc1ccccc1N1CCN(C2CCCN(C(=O)CCN3CCCO3)C2)CC1 (centres unmarked),-0.397%
16,CCOC(=O)C1(CC)NC(c2ccc(OC)c(OC)c2)C2C(=O)N(c3cccc(C(C)=O)c3)C(=O)C21 (centres unmarked),16.5%
17,Cc1ccc2c(cnn2C(=O)CCCC(=O)NCc2ccc(F)cc2)c1,-9.47%
18,CCOc1ccc2ncc(C(=O)c3ccc(OC)cc3)c(N3CCN(CC)CC3)c2c1,-74.5%
19,O=C(N/N=C/c1ccncc1)c1cccc([N+](=O)[O-])c1,-5.83%

row,Compound,"hERG current change (%, negative = inhibition) at 10uM"
1,O=C(CN1CCN(S(=O)(=O)c2ccccc2C(F)(F)F)CC1)NCc1cccs1,-68.1%
2,COC(=O)c1ccc(C(=O)OC)c(NC(=O)C2CCCO2)c1 (centres unmarked),10.5%
3,CC1OC(OCC2OC(Oc3c(-c4ccc(O)cc4)oc4cc(O)cc(O)c4c3=O)C(O)C(O)C2O)C(O)C(O)C1O (centres unmarked),13.7%
4,CCCCN(CC)C(=O)Cc1c(C(=O)O)[nH]c2ccc(Cl)cc12,12.4%
5,CCCCCc1cc(=O)oc2c(C(CCN3CCCC3)c3ccc(N(C)C)cc3)c(OC)cc(OC)c12 (centres unmarked),-57.5%
6,COc1ccccc1OCCCCN1CCN(C(c2ccccc2)c2ccccc2)CC1.O=C(O)C(=O)O,-73%
7,Br.N#Cc1ccc(OCC(=O)NN2Cc3ccccc3C2=N)cc1,4.14%
8,O=C(CSc1nnc(NC(=O)C2CC2)s1)Nc1ccc(F)cc1,12.5%
9,CN(CC(=O)Nc1ccccc1Cl)C(=O)COC(=O)c1cc([N+](=O)[O-])ccc1N1CCOCC1,-44.4%
10,COC(=O)/C(=C/c1ccc(F)cc1)NC(C)=O,-0.211%
11,O=C1OC(Nc2ccccn2)c2ccccc21 (centres unmarked),-5.61%
12,Cc1nc2c(C)cccn2c1/C(O)=C1\C(=O)C(=O)N(CCN(C)C)C1c1ccncc1 (centres unmarked),4.49%
13,CCn1c(COc2ccc(Cl)cc2)nnc1SCc1ccc(C#N)cc1,-70.5%
14,Cc1ccc(S(=O)(=O)NCCOc2cc(C)ccc2C)cc1,-6.41%
15,CCOC(=O)c1sc(NC(=O)CCN2CCOCC2)c(C(=O)OCC)c1C,-2.58%
16,CCN(CC)c1nc(N2CCN(CCO)CC2)nc2ccccc12.Cl,-27.8%
17,Cc1ccc(C(=O)NC(C)(COc2nonc2C)COc2nonc2C)cc1,-40%
18,Nc1c(C(=O)NCc2ccco2)c2nc3ccccc3nc2n1CCN1CCOCC1,-4.63%
19,CCN(CCCNC(=O)c1cc2c(-c3cccc(OC)c3)nn(C)c2s1)Cc1ccccc1,-68.1%

row,Compound,"hERG current change (%, negative = inhibition) at 10uM"
1,Cc1sc2ncnc(NCCCN3CCCC3=O)c2c1C,3.27%
2,NS(=O)(=O)c1ccc(NC(=O)CN2CCCN(S(=O)(=O)c3ccc(F)cc3)CC2)cc1,-17.9%
3,COC(=O)c1ccc(NC(=O)COc2ccc(S(=O)(=O)N3CCCCC3)cc2)cc1,-9.57%
4,COc1ccc(-c2cc(C(=O)N3CCCC3)c3ccccc3n2)cc1,-2.31%
5,O=C(Cc1c(O)c2ccccc2[nH]c1=O)NC1CCCCCC1,3.69%
6,O=C(NCc1ccncc1)c1ccccc1Nc1ccc(SC(F)F)cc1,-63.9%
7,CCOc1ccc(N)c(SSc2cc(OCC)ccc2N)c1,19.3%
8,Cc1cc(C(=O)N2CCN(c3ccc([N+](=O)[O-])cc3)CC2)n[nH]1,-78.5%
9,Cc1csc(=O)n1CC(=O)OCc1nnc(-c2ccc(Cl)cc2)o1,-2.32%
10,O=C(c1cccc(C(=O)N2CCN(Cc3ccccc3)CC2)c1)N1CCN(Cc2ccccc2)CC1,-17.2%
11,COc1ccc(N(CC(=O)N2CCc3ccccc3C2)S(C)(=O)=O)cc1Cl,-25.7%
12,COC(=O)CNC(=O)C(NC(=O)OCc1ccccc1)C(C)C (centres unmarked) (Cbz-[ξV]-Gly-OMe),16.1%
13,COc1ccc(S(=O)(=O)N2CCCC(C(=O)NCc3ccc(F)cc3)C2)cc1 (centres unmarked),6.39%
14,COc1ccc(N(CC(=O)NCc2ccc(Cl)cc2)S(=O)(=O)c2c(C)noc2C)cc1,15.1%
15,COc1ccc(NC(=O)CSC2=C(C#N)C(c3ccco3)C3=C(CCCC3=O)N2)c(OC)c1 (centres unmarked),-33.2%
16,CC(C(=O)NCc1ccccc1)N1CCN(c2ccc(F)cc2)CC1 (centres unmarked),-18.9%
17,COc1ccccc1C(=O)Nc1ccnn1C1CCN(C/C=C/c2ccc(F)cc2)CC1,-76.6%
18,CCn1cc(CN2CCC(C(=O)Nc3ccc(Oc4ccccc4)nc3)CC2)cn1,-30.3%
